We go through eight sequences from article PMC7862700, “An all-to-all approach to the identification of sequence-specific readers for epigenetic DNA modifications on cytosine”.

Holding throughout (experiment): DAPPL (digital affinity profiling via proximity ligation, sequencing); 10 mM Tris-HCl pH 7.5, 50 mM NaCl, 1 mM DTT, 4% glycerol, room temperature, 30 min; GST-TFs on glutathione beads, 16-mer random dsDNA library, 0.1% formaldehyde crosslink after washing; high values mean tight binding
Holding throughout (settings): protein: recombinant; tags: N-terminal GST; dsDNA, one strand shown

One test addresses T1, ERF (Homo sapiens, UniProt P50548 1-548).
T1 sequence: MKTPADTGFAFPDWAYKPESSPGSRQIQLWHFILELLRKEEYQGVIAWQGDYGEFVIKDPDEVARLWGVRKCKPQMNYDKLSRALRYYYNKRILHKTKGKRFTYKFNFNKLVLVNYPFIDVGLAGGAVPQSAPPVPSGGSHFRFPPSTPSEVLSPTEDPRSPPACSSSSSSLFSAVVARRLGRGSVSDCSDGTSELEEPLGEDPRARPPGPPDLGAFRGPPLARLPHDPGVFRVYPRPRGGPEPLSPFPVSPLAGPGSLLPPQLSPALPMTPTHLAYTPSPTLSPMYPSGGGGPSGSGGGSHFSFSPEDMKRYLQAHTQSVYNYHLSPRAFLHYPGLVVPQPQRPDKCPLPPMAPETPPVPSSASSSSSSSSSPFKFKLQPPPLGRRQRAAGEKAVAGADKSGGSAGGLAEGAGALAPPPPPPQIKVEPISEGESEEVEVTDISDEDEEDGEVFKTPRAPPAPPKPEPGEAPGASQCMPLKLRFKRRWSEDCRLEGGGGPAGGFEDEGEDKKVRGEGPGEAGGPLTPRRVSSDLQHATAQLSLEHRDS
In a few lines:
(§1)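 Yeast served to express human transcription factors as GST fusions, which were then captured on glutathione beads and labelled with DNA barcodes. Pooled with a tag-only sample, they were incubated with 200 nmole of a 16-mer random double-stranded DNA library for 30 min at room temperature in Tris/NaCl/DTT/glycerol buffer, washed, crosslinked with 0.1% formaldehyde, ligated by proximity, amplified by PCR and sequenced. Dividing each hexamer's read frequency for a factor by its frequency for the tag-only sample gives the binding signal.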

The target of a further test is T2, ETV3L (Homo sapiens, UniProt Q6ZN32 1-361).
T2 sequence: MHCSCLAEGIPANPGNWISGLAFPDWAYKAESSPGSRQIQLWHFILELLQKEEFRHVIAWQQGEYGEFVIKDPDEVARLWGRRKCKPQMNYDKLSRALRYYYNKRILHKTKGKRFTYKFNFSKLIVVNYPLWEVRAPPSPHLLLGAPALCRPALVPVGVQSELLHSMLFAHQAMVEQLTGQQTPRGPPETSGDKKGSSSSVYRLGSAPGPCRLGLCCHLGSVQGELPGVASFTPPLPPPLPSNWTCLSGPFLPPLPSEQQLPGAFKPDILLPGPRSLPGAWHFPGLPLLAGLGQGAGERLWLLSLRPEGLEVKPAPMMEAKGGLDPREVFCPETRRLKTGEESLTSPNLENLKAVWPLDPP
In a few lines: as §1

In another test the target is T3, ETS2 (Homo sapiens, UniProt P15036 1-469).
T3 sequence: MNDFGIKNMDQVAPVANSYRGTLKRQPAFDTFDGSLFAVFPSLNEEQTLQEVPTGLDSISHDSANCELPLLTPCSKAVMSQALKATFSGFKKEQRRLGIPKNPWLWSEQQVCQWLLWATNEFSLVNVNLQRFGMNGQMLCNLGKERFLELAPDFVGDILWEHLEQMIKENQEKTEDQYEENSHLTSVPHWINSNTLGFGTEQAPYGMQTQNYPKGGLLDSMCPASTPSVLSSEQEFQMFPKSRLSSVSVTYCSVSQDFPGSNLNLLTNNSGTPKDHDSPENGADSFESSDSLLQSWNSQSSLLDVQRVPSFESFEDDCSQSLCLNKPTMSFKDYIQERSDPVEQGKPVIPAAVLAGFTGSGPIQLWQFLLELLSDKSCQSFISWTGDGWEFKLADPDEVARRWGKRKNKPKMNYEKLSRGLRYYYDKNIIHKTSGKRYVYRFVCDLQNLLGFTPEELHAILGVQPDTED
In a few lines: as §1

In another test the target is T4, SPDEF (Homo sapiens, UniProt O95238 1-335).
T4 sequence: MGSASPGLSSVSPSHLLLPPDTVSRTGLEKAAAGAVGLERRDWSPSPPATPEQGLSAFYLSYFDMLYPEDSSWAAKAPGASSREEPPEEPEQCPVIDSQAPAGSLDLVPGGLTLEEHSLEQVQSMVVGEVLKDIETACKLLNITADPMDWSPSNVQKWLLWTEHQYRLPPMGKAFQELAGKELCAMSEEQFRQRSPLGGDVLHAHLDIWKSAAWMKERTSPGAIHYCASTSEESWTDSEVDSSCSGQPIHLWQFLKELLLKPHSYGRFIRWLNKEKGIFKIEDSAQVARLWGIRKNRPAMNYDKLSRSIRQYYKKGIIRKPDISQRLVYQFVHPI
In a few lines: as §1

The next test deals with T5, ETV7 (Homo sapiens, UniProt Q9Y603 1-341).
T5 sequence: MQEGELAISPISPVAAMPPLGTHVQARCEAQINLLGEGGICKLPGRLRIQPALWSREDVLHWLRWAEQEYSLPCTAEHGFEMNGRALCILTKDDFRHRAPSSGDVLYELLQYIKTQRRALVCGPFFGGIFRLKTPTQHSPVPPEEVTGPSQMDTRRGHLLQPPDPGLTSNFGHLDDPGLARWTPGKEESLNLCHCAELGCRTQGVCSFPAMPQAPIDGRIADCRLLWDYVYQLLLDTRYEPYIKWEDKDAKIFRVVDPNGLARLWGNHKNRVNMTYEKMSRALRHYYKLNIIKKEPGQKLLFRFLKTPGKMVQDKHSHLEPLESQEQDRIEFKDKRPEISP
In a few lines: as §1

For the next test, the target named is T6, ELF5 (Homo sapiens, UniProt Q9UKW6-2 1-255).
T6 sequence: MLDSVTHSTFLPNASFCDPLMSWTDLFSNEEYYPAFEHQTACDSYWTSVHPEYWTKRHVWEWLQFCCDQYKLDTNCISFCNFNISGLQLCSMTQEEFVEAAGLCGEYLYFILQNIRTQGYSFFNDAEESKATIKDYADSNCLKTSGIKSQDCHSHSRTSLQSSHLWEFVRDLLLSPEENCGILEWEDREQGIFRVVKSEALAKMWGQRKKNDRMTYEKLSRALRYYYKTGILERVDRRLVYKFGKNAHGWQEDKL
In a few lines: as §1

A further test concerns the target T7, ETV3 (Homo sapiens, UniProt P41162-2 1-143).
T7 sequence: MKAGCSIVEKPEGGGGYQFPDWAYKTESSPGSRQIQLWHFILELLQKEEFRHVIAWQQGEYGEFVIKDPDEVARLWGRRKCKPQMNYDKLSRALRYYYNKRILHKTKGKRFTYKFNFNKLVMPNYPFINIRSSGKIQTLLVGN
The essentials: as §1

The target in another test is ETV6 (Homo sapiens, UniProt P41212 1-452). In a few lines: as §1
ETV6, sequence (P41212 whole entry): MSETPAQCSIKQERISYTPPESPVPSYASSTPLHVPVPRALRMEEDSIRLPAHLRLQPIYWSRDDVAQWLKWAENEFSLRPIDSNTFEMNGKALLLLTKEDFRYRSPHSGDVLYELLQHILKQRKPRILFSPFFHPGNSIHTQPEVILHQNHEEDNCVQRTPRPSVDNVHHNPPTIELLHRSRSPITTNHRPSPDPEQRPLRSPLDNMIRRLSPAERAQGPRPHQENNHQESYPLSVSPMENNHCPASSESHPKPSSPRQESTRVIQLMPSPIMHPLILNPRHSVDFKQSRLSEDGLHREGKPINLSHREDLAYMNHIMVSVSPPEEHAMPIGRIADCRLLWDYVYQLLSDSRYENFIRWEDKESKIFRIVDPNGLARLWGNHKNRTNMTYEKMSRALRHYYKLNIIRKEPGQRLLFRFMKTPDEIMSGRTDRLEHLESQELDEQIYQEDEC

CCGCCG: the binding signal with ERF was 1.18 fold enrichment (6-mer frequency, TF over GST control); with ETV3L, 1.2 fold enrichment (6-mer frequency, TF over GST control); with ETS2, 1.22 fold enrichment (6-mer frequency, TF over GST control); with SPDEF, 1.34 fold enrichment (6-mer frequency, TF over GST control); with ETV7, 1.2 fold enrichment (6-mer frequency, TF over GST control); in the test with ELF5, 1.31 fold enrichment (6-mer frequency, TF over GST control). Moreover, the binding signal is 1.31 fold enrichment (6-mer frequency, TF over GST control) in the test with ETV3 and 1.23 fold enrichment (6-mer frequency, TF over GST control) with ETV6.

For the sequence TTACTG, the binding signal is 1.2 fold enrichment (6-mer frequency, TF over GST control) with ERF; 1.04 fold enrichment (6-mer frequency, TF over GST control) in the test with ETV3L; 1.09 fold enrichment (6-mer frequency, TF over GST control) in the test with ETS2; 1.07 fold enrichment (6-mer frequency, TF over GST control) with SPDEF; 1.14 fold enrichment (6-mer frequency, TF over GST control) in the test with ETV7; 1.02 fold enrichment (6-mer frequency, TF over GST control) in the test with ELF5. Moreover, the binding signal was 1.21 fold enrichment (6-mer frequency, TF over GST control) with ETV3 and 1.17 fold enrichment (6-mer frequency, TF over GST control) with ETV6.

Regarding CTGCCG, the binding signal with ERF was 1.27 fold enrichment (6-mer frequency, TF over GST control); in the test with ETV3L, 1.23 fold enrichment (6-mer frequency, TF over GST control); with ETS2 it was 1.32 fold enrichment (6-mer frequency, TF over GST control); with SPDEF it was 1.26 fold enrichment (6-mer frequency, TF over GST control); with ETV7, 1.39 fold enrichment (6-mer frequency, TF over GST control); with ELF5, 1.33 fold enrichment (6-mer frequency, TF over GST control). Besides, the binding signal with ETV3 was 1.44 fold enrichment (6-mer frequency, TF over GST control); with ETV6 it was 1.39 fold enrichment (6-mer frequency, TF over GST control).

TCATTA: the binding signal was 1.19 fold enrichment (6-mer frequency, TF over GST control) with ERF; 1.08 fold enrichment (6-mer frequency, TF over GST control) in the test with ETV3L; 1.1 fold enrichment (6-mer frequency, TF over GST control) in the test with ETS2; 1.06 fold enrichment (6-mer frequency, TF over GST control) in the test with SPDEF; 1.16 fold enrichment (6-mer frequency, TF over GST control) with ETV7; 1.09 fold enrichment (6-mer frequency, TF over GST control) in the test with ELF5. Further, the binding signal with ETV3 is 1.12 fold enrichment (6-mer frequency, TF over GST control); in the test with ETV6, 1.06 fold enrichment (6-mer frequency, TF over GST control).

With CTTTCT, the binding signal with ERF is 1.63 fold enrichment (6-mer frequency, TF over GST control); in the test with ETV3L, 1.5 fold enrichment (6-mer frequency, TF over GST control); with ETS2, 1.55 fold enrichment (6-mer frequency, TF over GST control); with SPDEF it was 1.44 fold enrichment (6-mer frequency, TF over GST control); in the test with ETV7 it was 1.46 fold enrichment (6-mer frequency, TF over GST control); in the test with ELF5, 1.5 fold enrichment (6-mer frequency, TF over GST control). The binding signal with ETV3 is 1.52 fold enrichment (6-mer frequency, TF over GST control); with ETV6, 1.52 fold enrichment (6-mer frequency, TF over GST control).

As to CCATTG, the binding signal is 1.07 fold enrichment (6-mer frequency, TF over GST control) with ERF; 1.22 fold enrichment (6-mer frequency, TF over GST control) with ETV3L; 1.14 fold enrichment (6-mer frequency, TF over GST control) with ETS2; 1.02 fold enrichment (6-mer frequency, TF over GST control) in the test with SPDEF; 1.24 fold enrichment (6-mer frequency, TF over GST control) in the test with ETV7; 1.19 fold enrichment (6-mer frequency, TF over GST control) with ELF5. For the same sequence, the binding signal is 1.19 fold enrichment (6-mer frequency, TF over GST control) with ETV3 and 1.12 fold enrichment (6-mer frequency, TF over GST control) with ETV6.

Turning to TATTAG, the binding signal is 1 fold enrichment (6-mer frequency, TF over GST control) with ERF; 1.04 fold enrichment (6-mer frequency, TF over GST control) in the test with ETV3L; 1.06 fold enrichment (6-mer frequency, TF over GST control) with ETS2; 1.06 fold enrichment (6-mer frequency, TF over GST control) with SPDEF; 1.03 fold enrichment (6-mer frequency, TF over GST control) with ETV7; 1.06 fold enrichment (6-mer frequency, TF over GST control) with ELF5. Also, the binding signal in the test with ETV3 was 1.05 fold enrichment (6-mer frequency, TF over GST control); in the test with ETV6, 1.05 fold enrichment (6-mer frequency, TF over GST control).

Consider ATTACG, for which the binding signal with ERF is 1.15 fold enrichment (6-mer frequency, TF over GST control); with ETV3L it was 1.15 fold enrichment (6-mer frequency, TF over GST control); in the test with ETS2 it was 1.29 fold enrichment (6-mer frequency, TF over GST control); with SPDEF, 1.21 fold enrichment (6-mer frequency, TF over GST control); with ETV7, 1.12 fold enrichment (6-mer frequency, TF over GST control); in the test with ELF5 it was 1.12 fold enrichment (6-mer frequency, TF over GST control). Moreover, the binding signal was 1.22 fold enrichment (6-mer frequency, TF over GST control) with ETV3 and 1.23 fold enrichment (6-mer frequency, TF over GST control) with ETV6.
